PubChem BioAssay AID1159580 (chemical genetic matrix, 2015)
The whole screen tested about 5,500 compounds, of which about 2,000 (36%) were called active. Inconclusive results (about 18%) are left out. Rule as the data show it: active = normalized growth mostly below about 0.91 (no sharp cut-off); inconclusive = no clear call, values can overlap the other calls; inactive = mostly above about 0.92. The list shows a part of the results.

Experiment: chemical genetic growth profiling, strain panel (AID 1159580);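 also: tested at 20 µM; growth read once vehicle control cultures reached saturation at 30 °C; 1 = growth at the plate median or of vehicle wells; lower values mean less growth of the strain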
Conditions: S. cerevisiae deletion strains, growth OD
[1] = locus YAL013W, strain DEP1, hits give low values

Measured: normalized growth

CC1/C(=N\O)C[C@@H]2C[C@H]1C2(C)C (some centres not stated)
inactive: [1] 1.01 | locus YBR021W, strain FUR4, hits give low values 1.01 | locus YBR229C, strain ROT2, hits give low values 1.01 | locus YCL029C, strain bik1, hits give low values 0.994 | locus YDL035C, strain GPR1, hits give low values 0.993 | locus YDL074C, strain BRE1, hits give low values 1.04 | locus YDL101C, strain DUN1, hits give low values 1.02 | locus YDL134C, strain PPH21, hits give low values 1.01 | locus YDL185W, strain tfp1, hits give low values 1.02 | locus YDL192W, strain arf1, hits give low values 1.03 | locus YDR101C, strain arx1, hits give low values 0.981 | locus YDR162C, strain NBP2, hits give low values 1.02 | locus YDR318W, strain mcm21, hits give low values 1.04 | locus YDR388W, hits give low values 1.02 | locus YDR502C, strain sam2, hits give low values 1.02 | locus YER110C, hits give low values 1.01 | locus YER155C, strain BEM2, hits give low values 1.01 | locus YER167W, strain BCK2, hits give low values 1.01 | locus YGL078C, strain dbp3, hits give low values 1.02 | locus YGL086W, strain mad1, hits give low values 0.999 | locus YGL248W, strain PDE1, hits give low values 1.03 | locus YGR078C, strain PAC10, hits give low values 1.03 | locus YGR135W, strain pre9, hits give low values 1.04 | locus YGR252W, strain gcn5, hits give low values 1.01 | locus YHR030C, strain SLT2, hits give low values 1.03 | locus YHR079C, strain IRE1 (second series), hits give low values 1.03 | locus YHR079C, strain IRE1, hits give low values 1.04 | locus YHR094C, strain hxt1, hits give low values 1.01 | locus YHR129C, strain ARP1, hits give low values 1.01 | locus YHR200W, strain rpn10, hits give low values 1.03 | locus YIL066C, strain RNR3, hits give low values 1.01 | locus YIL073C, strain SPO22, hits give low values 1.05 | locus YIL125W, strain kgd1, hits give low values 1.02 | locus YIR030C, strain dcg1, hits give low values 1.02 | locus YJL095W, strain BCK1, hits give low values 1.04 | locus YJL134W, strain LCB3, hits give low values 1.02 | locus YJL168C, strain set2, hits give low values 1.01 | locus YJL187C, strain SWE1 (second series), hits give low values 1.03 | locus YJR043C, strain POL32, hits give low values 0.994 | locus YJR066W, strain TOR1, hits give low values 0.95 | locus YJR075W, strain HOC1, hits give low values 1.03 | locus YKL009W, strain mrt4, hits give low values 0.995 | locus YKL068W, hits give low values 1.02 | locus YKL085W, strain MDH1 (second series), hits give low values 1.02 | locus YKL085W, strain MDH1, hits give low values 1.02 | locus YKL190W, strain CNB1, hits give low values 1.01 | locus YKR001C, strain vps1, hits give low values 1.05 | locus YLR039C, strain RIC1, hits give low values 1.09 | locus YLR058C, strain SHM2, hits give low values 1.02 | locus YLR102C, strain apc9, hits give low values 1.05 | locus YLR113W, strain HOG1, hits give low values 1.05 | locus YLR262C, strain YPT6, hits give low values 1.1 | locus YLR268W, strain sec22, hits give low values 1.02 | locus YLR371W, strain rom2, hits give low values 1.04 | locus YLR418C, strain cdc73, hits give low values 1.06 | locus YML016C, strain PPZ1, hits give low values 1.02 | locus YML032C, strain rad52, hits give low values 1.02 | locus YML124C, strain tub3, hits give low values 1.01 | locus YMR078C, strain ctf18, hits give low values 1.03 | locus YMR223W, strain ubp8, hits give low values 1.02 | locus YMR307W, strain GAS1, hits give low values 1.06 | locus YNL067W, strain RPL9B, hits give low values 1.02 | locus YNL183C, strain NPR1, hits give low values 0.951 | locus YNL233W, strain BNI4, hits give low values 1.03 | locus YNL250W, strain rad50, hits give low values 1.05 | locus YNL271C, strain bni1, hits give low values 1.02 | locus YNL298W, strain CLA4, hits give low values 1.02 | locus YNL307C, strain MCK1, hits give low values 1.01 | locus YNR052C, strain pop2, hits give low values 1.03 | locus YOL012C, strain htz1 1.25 | locus YOL147C, strain pex11, hits give low values 1.01 | locus YOR061W, strain CKA2, hits give low values 1.02 | locus YOR069W, strain VPS5, hits give low values 1.01 | locus YOR136W, strain idh2, hits give low values 1 | locus YOR144C, strain elg1, hits give low values 1.01 | locus YOR184W, strain ser1, hits give low values 0.926 | locus YOR231W, strain MKK1, hits give low values 1.02 | locus YOR316C, strain cot1, hits give low values 1.03 | locus YPL256C, strain CLN2, hits give low values 1.05 | locus YPR119W, strain clb2, hits give low values 1.03 | locus YPR141C, strain kar3, hits give low values 1.02 | locus YPR163C, strain tif3, hits give low values 1.03 | locus YPR167C, strain met16, hits give low values 1.03 | strain wtn01, hits give low values 0.995

CNCCc1ccc(O)c(O)c1
active: locus YDR150W, strain NUM1, hits give low values 0.922
inactive: [1] 0.964 | locus YAL040C, strain CLN3, hits give low values 0.991 | locus YCL061C, strain MRC1 (second series), hits give low values 0.956 | locus YDR363W, strain ESC2, hits give low values 1.03 | locus YER002W, strain NOP16, hits give low values 1 | locus YMR263W, strain SAP30, hits give low values 1 | locus YNL128W, strain TEP1, hits give low values 0.996 | locus YNL175C, strain NOP13, hits give low values 1 | locus YNL197C, strain WHI3, hits give low values 1.02 | locus YNL224C, strain SQS1, hits give low values 1 | locus YNL322C, strain KRE1, hits give low values 0.979 | locus YOR083W, strain WHI5 (second series), hits give low values 0.976
